In PubChem BioAssay (Tox21) one finds Potency and outcome data, which are given here for seven compounds.

Values joined by “and” are separate entries in the source; they are usually repeats but may differ in a detail not shown here. Identical values can stand only once. Records with an inconclusive call do not appear. Some compounds were tested as several samples or in several runs, with calls that do not always agree. Active and inactive are the calls of the source. Unless noted, calls follow the shape of the dose curve; as a rule, active = well fitted curve in the direction sought with a large enough effect in the repeat runs; inconclusive = weak or mixed curves; inactive = no such curve, though single readings can be large; an effect the other way counts as inactive or inconclusive.

Experiment [1] addresses Estrogen receptor (Homo sapiens) (UniProt P03372). The experiment is described as follows: qHTS assay to identify small molecule antagonists of the estrogen receptor alpha (ER-alpha) signaling pathway using the BG1 cell line in the presence of 0.1 nM 17-beta-estradiol (AID 1259244). Also: nearly all actives have a fitted effect of over 50% in size. Also: potency is read from the fitted curve at half-maximal effect. In a few lines:
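Compounds were tested against 0.1 nM (final) 17beta-estradiol in VM7Luc4E2 cells, which express full-length ER-alpha and an ERE-luciferase reporter; luminescence was recorded following 22 h exposure.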
Background: Quantitative high-throughput screening tests each substance at several concentrations.

Experiment [2] in a line: qHTS assay to identify small molecule phospholipidosis (PLD) inducers (AID 1259344; active = well fitted curve in the direction sought with a large enough effect; an effect the other way counts as inactive or inconclusive). In a few lines:
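Cells (HepG2, 900 per well) attach for 4 h, receive LipidTOX Red and compound together, incubate 24 h at 37 C, are fixed 30 min with paraformaldehyde/Hoechst, then imaged at one site per well.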

Experiment [3] in a line: qHTS assay to identify small molecule HDAC inhibitors (AID 1259364).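 Also: wild-type HCT-116 cells with endogenous class I/II HDAC activity; top concentration of the series differs between compounds; nearly all actives have a fitted effect of over 45% in size.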 An outline of the steps: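 Screening used wild-type human colon HCT-116 cells incubated overnight, dosed with compounds for 2 hours, and assayed with a homogeneous luminogenic HDAC I/II reagent for 30 minutes at room temperature.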
The nature of experiment [4]: qHTS assay to identify small molecule HDAC inhibitors - cell viability counter screen (AID 1259365). Also: series mostly up to about 92 µM; nearly all actives have a fitted effect of over 50% in size. In a few lines: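 Cytotoxicity was gauged in wild-type HCT-116 cells after a brief 2hr treatment with DMSO-dissolved compounds at 37C and 5% CO2, using CellTiter-Glo luminescence developed for 30min at room temperature.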
Experiment [5] is described as follows: qHTS assay to identify small molecule antagonists of the sonic hedgehog signaling (Shh) pathway - cell viability counter screen (AID 1259367). Also: nearly all actives have a fitted effect of over 55% in size. Also: potency is read from the fitted curve at half-maximal effect. An outline of the steps:
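Cytotoxicity was assessed in parallel with Shh reporter activity by measuring live-cell protease fluorescence (CellTiter-Fluor) in NIH/3T3 cells stably carrying Gli1-Luc, treated with compound under conditioned medium stimulation for 23 hr plus 1 hr reagent incubation.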

The nature of experiment [6]: qHTS assay to identify small molecule agonists of the sonic hedgehog signaling (Shh) pathway (AID 1259368; calls by dose curve;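 also: NIH/3T3-derived 3T3Gli1-Luc cells carrying a stable Gli1-driven firefly luciferase reporter; series mostly up to about 92 µM; nearly all actives have a fitted effect of over 15% in size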). In a few lines: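 Hedgehog pathway agonism scored by increased firefly luciferase luminescence in 3T3Gli1-Luc cells treated 24 hr at 37 C; detection used a 30 min room-temperature reagent incubation.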
Experiment [7] in a line: qHTS assay to identify small molecule antagonists of the sonic hedgehog signaling (Shh) pathway (AID 1259369; calls by dose curve; also: nearly all actives have a fitted effect of over 45% in size; also: potency is read from the fitted curve at half-maximal effect). An outline of the steps: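 NIH/3T3 stable Gli1-Luc clone, 2,000 cells/well, 4hr settle; cpd + conditioned medium 24hr; Luc reagent 30min RT; luminescence.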
Experiment [8] has as its target Estrogen receptor beta (Homo sapiens) (UniProt Q92731). Description: qHTS assay to identify small molecule agonists of the estrogen receptor beta (ER-beta) signaling pathway (AID 1259377; active = well fitted activation curve with a large enough effect in the signal ratio in the repeat runs, not every such curve was filed as active; the % refers to the signal ratio). An outline of the steps: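 Measured by fluorescence intensity from a B/G FRET beta-lactamase substrate (2 h, room temperature) in ER-beta-UAS-bla HEK293T cells treated with DMSO-dissolved compounds for 16 hr at 37C and 5% CO2.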

Experiment [9] is described as follows: qHTS assay to identify small molecule agonists of the androgen receptor (AR) signaling pathway in the presence of an antagonist - cell viability counter screen (AID 1259379). Also: nearly all actives have a fitted effect of over 25% in size. Also: potency is read from the fitted curve at half-maximal effect. In a few lines:
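MDA-kb2 viability measured by CellTiter-Fluor fluorescence in the same wells as the luciferase signal; nilutamide 3.0uM final; 15-point compound titration; 16 hr at 37C.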

Experiment [10] in a line: qHTS assay to identify small molecule agonists of the estrogen receptor beta (ER-beta) signaling pathway - cell viability counter screen (AID 1259380). Also: nearly all actives have a fitted effect of over 30% in size. Also: potency is read from the fitted curve at half-maximal effect. An outline of the steps:
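Measured: luminescence from CellTiter-Glo after 30 min at room temperature, added to wells already read for the LiveBLAzer FRET reporter (2 hr substrate); ER-beta-UAS-bla HEK293T cells had 16 hr compound treatment at 37C, 5% CO2.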

The nature of experiment [11]: qHTS assay to identify small molecule antagonists of the estrogen receptor beta (ER-beta) signaling pathway - cell viability counter screen (AID 1259382). Also: nearly all actives have a fitted effect of over 55% in size. Also: potency is read from the fitted curve at half-maximal effect. In a few lines: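 Readout: luminescence, CellTiter-Glo, same wells as bla assay. System: ER-beta-UAS-bla GripTite HEK293T, 2% charcoal-stripped FBS. Exposure: compounds plus 1nM 17-beta-estradiol, 16 hr, 37C.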
In experiment [12] the target is Estrogen receptor (Homo sapiens) (UniProt P03372). Description: qHTS assay to identify small molecule agonists of the estrogen receptor alpha (ER-alpha) signaling pathway in the presence of an antagonist (AID 1259383; calls by dose curve; also: top concentration of the series differs between compounds; nearly all actives have a fitted effect of over 15% in size). An outline of the steps: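 Quantitative HTS confirmation: compounds titrated at 15 concentrations onto estrogen-deprived VM7Luc4E2 cells carrying a four-ERE luciferase construct, with ICI-182,780 present at 10.0nM final. Signal is luminescence after 22hr exposure.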

Experiment [13] in a line: qHTS assay to identify small molecule agonists or antagonists of the thyroid stimulating hormone receptor (TSHR) signaling pathway - wild type cell line counter screen (AID 1259384; calls by dose curve). An outline of the steps:
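Wild-type HEK293 cells were plated 18 h at 37 C/5% CO2, pin-dosed with compound plus Ro20-1724 medium, held 30 min at room temperature, then given cAMP-d2 and anti-cAMP-cryptate; fluorescence was read after 1 h. Fifteen concentrations, triplicate.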

For experiment [14], the target named is Thyrotropin receptor (Homo sapiens) (UniProt P16473). The experiment is described as follows: qHTS assay to identify small molecule antagonists of the thyroid stimulating hormone receptor (TSHR) signaling pathway (AID 1259385; calls by dose curve; also: nearly all actives have a fitted effect of over 20% in size). An outline of the steps: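 TSHR-HEK293 cells were plated and held 18 h at 37C/5% CO2, then given compound plus Ro20-1724 and stimulated with TSH at 1.5 ng/mL final. After 30 min at room temperature, cAMP was detected with cAMP-d2/anti-cAMP-cryptate (1 h) by fluorescence.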

Experiment [15] addresses Progesterone receptor (Homo sapiens) (UniProt P06401). The experiment is described as follows: qHTS assay to identify small molecule agonists of the progesterone receptor (PR) signaling pathway (AID 1346784; calls by dose curve; also: nearly all actives have a fitted effect of over 30% in size; also: potency is read from the fitted curve at half-maximal effect). An outline of the steps: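 The screen uses PR-UAS-bla HEK 293T cells in charcoal-stripped serum (2%). Compounds are applied for 16 hr at 37C after a 6 hr pre-incubation, and reporter activity is detected with a FRET beta-lactamase substrate after 2 hr at room temperature.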

The nature of experiment [16]: qHTS assay to identify small molecule agonists of the sonic hedgehog signaling (Shh) pathway - cell viability counter screen (AID 1259366). Also: nearly all actives have a fitted effect of over 50% in size. Also: potency is read from the fitted curve at half-maximal effect. An outline of the steps:
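Stable Gli1-Luc NIH/3T3 clone, 2,000 cells/well. Compound exposure 24hr at 37C. Read-out: CellTiter-Fluor fluorescence.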

Experiment [17] is described as follows: qHTS assay to identify small molecule agonists of the estrogen receptor alpha (ER-alpha) signaling pathway in the presence of an antagonist - cell viability counter screen (AID 1259386).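 Also: series mostly up to about 92 µM; cells exposed to compounds for 22 h at 37 °C before the viability read; nearly all actives have a fitted effect of over 30% in size.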 An outline of the steps:
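The test measures whether compounds kill ER-alpha reporter cells (VM7Luc4E2) under antagonist co-treatment (ICI-182,780, 10.0nM). Fluorescence from CellTiter-Fluor is read after a 22hr exposure.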

Thyrotropin receptor (Homo sapiens), sequence (P16473 whole entry, looked up): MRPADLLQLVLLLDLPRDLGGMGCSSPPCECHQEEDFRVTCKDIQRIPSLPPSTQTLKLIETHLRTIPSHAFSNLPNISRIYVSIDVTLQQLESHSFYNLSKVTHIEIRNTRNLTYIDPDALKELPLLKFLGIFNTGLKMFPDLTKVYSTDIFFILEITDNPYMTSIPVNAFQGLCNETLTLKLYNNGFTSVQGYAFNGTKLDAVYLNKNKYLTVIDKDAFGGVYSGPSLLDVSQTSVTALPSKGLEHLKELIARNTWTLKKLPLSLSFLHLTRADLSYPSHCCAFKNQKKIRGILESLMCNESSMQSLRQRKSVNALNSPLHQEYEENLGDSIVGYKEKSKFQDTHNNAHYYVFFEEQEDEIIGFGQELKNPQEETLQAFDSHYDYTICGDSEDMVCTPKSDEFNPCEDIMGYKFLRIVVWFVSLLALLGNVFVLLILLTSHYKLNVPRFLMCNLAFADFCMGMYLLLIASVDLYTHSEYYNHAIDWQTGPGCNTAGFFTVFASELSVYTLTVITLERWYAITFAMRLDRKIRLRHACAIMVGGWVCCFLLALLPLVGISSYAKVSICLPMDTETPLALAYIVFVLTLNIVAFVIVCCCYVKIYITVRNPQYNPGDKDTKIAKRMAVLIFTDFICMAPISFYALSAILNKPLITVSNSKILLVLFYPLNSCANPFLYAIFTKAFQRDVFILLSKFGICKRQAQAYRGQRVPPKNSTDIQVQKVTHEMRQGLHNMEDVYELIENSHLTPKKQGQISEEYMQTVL
Estrogen receptor beta (Homo sapiens), sequence (Q92731 whole entry, looked up): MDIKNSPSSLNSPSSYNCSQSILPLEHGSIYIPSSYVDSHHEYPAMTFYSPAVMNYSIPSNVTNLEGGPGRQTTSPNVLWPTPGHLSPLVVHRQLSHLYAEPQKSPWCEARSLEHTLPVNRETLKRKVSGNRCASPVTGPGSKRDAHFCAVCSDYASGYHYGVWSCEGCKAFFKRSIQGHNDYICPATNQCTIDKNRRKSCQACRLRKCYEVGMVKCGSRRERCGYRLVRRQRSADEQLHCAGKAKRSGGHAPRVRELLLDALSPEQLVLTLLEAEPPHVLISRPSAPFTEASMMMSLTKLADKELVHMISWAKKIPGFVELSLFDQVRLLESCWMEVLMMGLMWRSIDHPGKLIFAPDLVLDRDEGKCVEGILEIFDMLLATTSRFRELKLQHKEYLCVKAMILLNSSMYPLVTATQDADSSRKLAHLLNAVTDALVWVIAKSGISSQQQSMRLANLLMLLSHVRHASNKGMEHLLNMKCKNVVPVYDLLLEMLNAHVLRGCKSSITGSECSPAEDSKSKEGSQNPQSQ
Progesterone receptor (Homo sapiens), sequence (P06401 whole entry, looked up): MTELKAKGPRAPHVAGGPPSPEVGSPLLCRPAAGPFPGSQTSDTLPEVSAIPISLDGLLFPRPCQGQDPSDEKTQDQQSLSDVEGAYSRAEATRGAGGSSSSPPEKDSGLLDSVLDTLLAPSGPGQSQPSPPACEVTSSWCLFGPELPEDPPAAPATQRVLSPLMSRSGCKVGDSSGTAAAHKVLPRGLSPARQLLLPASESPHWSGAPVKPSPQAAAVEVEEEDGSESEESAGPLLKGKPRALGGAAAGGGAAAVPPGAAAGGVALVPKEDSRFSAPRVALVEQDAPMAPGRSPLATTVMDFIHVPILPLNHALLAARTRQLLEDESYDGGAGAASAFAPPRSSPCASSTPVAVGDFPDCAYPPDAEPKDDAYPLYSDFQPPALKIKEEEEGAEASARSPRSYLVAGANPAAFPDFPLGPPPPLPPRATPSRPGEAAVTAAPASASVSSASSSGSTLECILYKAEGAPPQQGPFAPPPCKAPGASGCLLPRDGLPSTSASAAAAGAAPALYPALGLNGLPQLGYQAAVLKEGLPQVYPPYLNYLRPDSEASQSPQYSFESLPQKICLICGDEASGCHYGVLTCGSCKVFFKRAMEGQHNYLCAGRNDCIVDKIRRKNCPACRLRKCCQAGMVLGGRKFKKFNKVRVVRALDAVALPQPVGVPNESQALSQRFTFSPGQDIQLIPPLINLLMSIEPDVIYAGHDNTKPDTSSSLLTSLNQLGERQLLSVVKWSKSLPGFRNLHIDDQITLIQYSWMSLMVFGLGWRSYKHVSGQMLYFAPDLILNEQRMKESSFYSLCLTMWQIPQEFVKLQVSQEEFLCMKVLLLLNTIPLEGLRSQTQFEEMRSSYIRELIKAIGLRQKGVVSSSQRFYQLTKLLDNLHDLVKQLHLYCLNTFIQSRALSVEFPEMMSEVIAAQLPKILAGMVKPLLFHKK
Estrogen receptor (Homo sapiens), sequence (P03372 whole entry, looked up): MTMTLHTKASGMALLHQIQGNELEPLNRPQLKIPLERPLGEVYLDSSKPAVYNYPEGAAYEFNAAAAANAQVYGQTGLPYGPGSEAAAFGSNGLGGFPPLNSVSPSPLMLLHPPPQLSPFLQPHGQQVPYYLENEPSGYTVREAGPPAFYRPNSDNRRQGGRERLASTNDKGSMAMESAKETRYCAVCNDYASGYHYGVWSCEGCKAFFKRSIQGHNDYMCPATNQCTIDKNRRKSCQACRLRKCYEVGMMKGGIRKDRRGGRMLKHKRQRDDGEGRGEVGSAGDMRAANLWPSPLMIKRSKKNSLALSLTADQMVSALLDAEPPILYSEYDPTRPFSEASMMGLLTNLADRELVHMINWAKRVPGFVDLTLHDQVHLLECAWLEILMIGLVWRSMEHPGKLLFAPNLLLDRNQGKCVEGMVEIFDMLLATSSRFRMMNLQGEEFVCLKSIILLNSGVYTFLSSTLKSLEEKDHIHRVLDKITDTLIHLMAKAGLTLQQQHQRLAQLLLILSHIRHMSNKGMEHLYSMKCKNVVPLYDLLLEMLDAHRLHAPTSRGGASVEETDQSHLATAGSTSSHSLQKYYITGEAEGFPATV

Consider `CC(=O)N[C@@H](CS)C(=O)O`, for which the Potency entry in experiment [1], in experiment [2], in experiment [3], in experiment [4], in experiment [5] and in [6] was “inactive” throughout. The Potency result in [7], in [9], in experiment [10], in [11], in experiment [12] and in [13] was “inactive” throughout. Moreover, the Potency result in experiment [14] and in experiment [15] was “inactive” each time. Moreover, the outcome in [8] was inactive.
Take `Clc1ccc2c(c1)C(N1CCNCC1)=Nc1ccccc1O2`: the Potency result in experiment [1], in [2], in experiment [3], in experiment [4], in experiment [5] and in [6] was “inactive” in each case. Further, the Potency entry in experiment [7], in experiment [11], in experiment [12], in [13], in experiment [14] and in experiment [17] was “inactive” each time. Besides, the Potency in [16] was 24.3 µM (active) and 13.3 µM (active); in [10], 30.6 µM (active) and 23.7 µM (active). In addition, in [8], the compound was called inactive.
For the compound `CCCCCC(=O)O[C@]1(C(C)=O)CC[C@H]2[C@@H]3CCC4=CC(=O)CC[C@]4(C)[C@H]3CC[C@@]21C`, the Potency is 48.2 µM (active) in experiment [1]; 68.1 µM (active) and inactive in [5]; 60.7 µM (active) and 29.8 µM (active) in experiment [9]. Moreover, the Potency entry in experiment [2], in experiment [4], in experiment [16], in [6], in experiment [10] and in experiment [11] was “inactive” throughout. Also, the Potency entry in experiment [12], in experiment [13] and in [17] was “inactive” each time. The outcome in [8] was inactive.
Take `CCCCC(CC)COC(=O)CC(C(=O)OCC(CC)CCCC)S(=O)(=O)O` (stereo not given): the Potency result in experiment [1], in experiment [2], in experiment [3], in experiment [4], in [5] and in experiment [6] was “inactive” in each case. In addition, the Potency result in experiment [7], in experiment [12], in [17] and in [15] was “inactive” each time. Besides, the result in [8] was inactive. Also, the Potency in experiment [10] is 26.3 µM (active) and 30.6 µM (active); in [11] it was 29.5 µM (active) and 27.3 µM (active).
For the compound `CC(=O)O[C@]1(C(C)=O)CC[C@H]2[C@@H]3C[C@H](C)C4=CC(=O)CC[C@]4(C)[C@H]3CC[C@@]21C`, the Potency entry in experiment [1], in experiment [2], in experiment [3], in experiment [4], in experiment [16] and in experiment [5] was “inactive” throughout. The Potency result in experiment [6], in [10], in experiment [11], in experiment [12], in experiment [13] and in experiment [14] was “inactive” throughout. Moreover, the Potency entry in experiment [17] was “inactive”. Moreover, in experiment [7], the Potency was 19.3 µM (active).
`Cc1cccc(O)c1C`: the Potency result in experiment [1], in experiment [3], in [4], in [16], in [5] and in experiment [6] was “inactive” each time. Also, the Potency result in experiment [7], in [9], in [10], in experiment [11], in experiment [12] and in experiment [13] was “inactive” throughout. In addition, the Potency result in experiment [14] is “inactive”. In experiment [8], the compound was called inactive. The Potency in experiment [15] was 24.2 µM (active) and inactive.
For the compound `O=C1NCC2(CCN(CCc3ccccc3)CC2)O1`, the Potency result in [1], in [2], in experiment [4], in experiment [16], in [5] and in experiment [6] was “inactive” each time. In addition, the Potency result in [7], in experiment [9], in experiment [10], in experiment [11], in experiment [12] and in [13] was “inactive” in each case. For the same compound, the Potency entry in [14] and in [15] was “inactive” each time. In [8], the compound was called inactive.
